An excerpt weighted towards active compounds, which were near 13% of everything screened.
LASV entry inh: Lassa virus entry inhibition | 300,000 tested, 1.2% active | AID 540256 | Lassa virus pseudotype entry inhibition, cell reporter | Potency, µM (highest dose often 37.9 µM), for inactives: at the highest dose activity change, negative = inhibition, most hits filed as inhibitors; calls by dose curve; tested in HEK293 cells; note: potency is the fitted concentration of half-maximal effect; % is set by controls: 0 for no effect and ±100 for the full control effect; nearly all actives have a fitted effect of over 50% in size
Cycloheximide cs: counter-screen for Shiga toxin inhibitors: cycloheximide protein synthesis inhibition; cell reporter, cycloheximide protein synthesis inhibition counterscreen; max response, %; 300,000 tested, 12% active; AID 2314; in the data active = max response mostly above about 13%, no sharp cut-off; inactive = mostly below about 14%; note: read at 38.3 µM for the half of the compounds with a filed dose; 0% is about no effect
HCV inh: inhibitors of hepatitis C virus infection | Huh7.5.1 HCVcc-Cre infection, luciferase reporter, 44 h | Potency, µM (series often up to 41.8 µM), for inactives: at the highest dose activity change, negative = inhibition, most hits filed as inhibitors | 340,000 tested, 3.4% active | AID 651820; active = well fitted inhibition curve with a large enough effect; inconclusive = small, poorly fitted or top-dose-only effect, or another doubt; inactive = no such curve, though single readings can be large or run the other way; note: potency is the fitted concentration of half-maximal effect; % is set by controls: 0 for no effect and ±100 for the full control effect
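Infectious HCV cell culture screen: compound-treated cells (1,000/well, pre-plated 4 h) are infected with HCVcc-Cre at roughly 0.5 moi and grown 44 h. Infection is quantified by luciferase signal after 15 min substrate incubation at room temperature.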
FMDV antiviral: foot and mouth disease virus antiviral activity; FMDV antiviral cell-based qHTS; Potency, µM (top dose mostly 57.9 µM), inactives show top-dose activity change, negative = inhibition, most hits filed as inhibitors; 410,000 tested, 1.2% active; AID 1159524; calls by dose curve; tested in HEK293T cells; note: read-out not given here; potency is the fitted concentration of half-maximal effect; % is set by controls: 0 for no effect and ±100 for the full control effect; nearly all actives have a fitted effect of over 45% in size
Shiga toxin inh: blocks Shiga toxin action in Vero cells; Vero cells, Shiga toxin protein synthesis inhibition reporter; inhibition, % at 38.7 µM; 290,000 tested, 9.2% active; AID 2315; in the data active = inhibition mostly above about 28%, no sharp cut-off; inactive = mostly below about 43%; note: 0% is about no effect
Marburg entry inh: blocks Marburg virus binding to or entry into cells; Marburg virus pseudotyped entry inhibition, cell reporter; Potency, µM (doses to about 37.8 µM), inactives show at the top dose activity change, negative = inhibition, actives largely listed as inhibitors; 300,000 tested, 1.8% active; calls by dose curve; tested in HEK293 cells; note: potency is the fitted concentration of half-maximal effect; % is set by controls: 0 for no effect and ±100 for the full control effect
Numbers without * were called inactive; [ ] = another dose, or the depositor's remark.

COc1ccc(NC(=O)C2CCN(C(=O)[C@@H]3Cc4ccccc4CN3)CC2)cc1 was read as Cycloheximide cs 33*, HCV inh 6%, FMDV antiviral 16% and Shiga toxin inh 13.
Cc1ccc(S(=O)(=O)N2CCC(C(=O)OCC(=O)N(C)C3CCCCC3)CC2)cc1C was read as LASV entry inh inconclusive, HCV inh 15%, FMDV antiviral -12% and Marburg entry inh inconclusive.
`O=C(Cc1cn2ccsc2n1)OCc1nc2ccccc2s1` gave LASV entry inh 5%, Cycloheximide cs 18, HCV inh -2%, FMDV antiviral -2%, Shiga toxin inh 11 and Marburg entry inh -1%[46.1 µM].
Clc1ccc(-c2nc3cc(CN4CCCCC4)ccc3o2)cc1 was read as LASV entry inh -1%[46.1 µM], Cycloheximide cs 36*, HCV inh inconclusive, FMDV antiviral 13%, Shiga toxin inh 54* and Marburg entry inh inconclusive.
For CC(=O)N1N=C(c2ccc(Cl)cc2)CC1c1ccc([N+](=O)[O-])cc1 (stereo unspecified) the results were LASV entry inh 3%[46.1 µM], Cycloheximide cs 1, HCV inh inconclusive, FMDV antiviral -17%, Shiga toxin inh 29 and Marburg entry inh -31%[46.1 µM].
Screening CCc1ccccc1NC(=O)CN1CCN(CC(=O)Nc2ccc(-c3ccccc3)cc2)CC1 returned LASV entry inh 2%[46.1 µM], Cycloheximide cs -2, HCV inh 4%, FMDV antiviral 1%, Shiga toxin inh -8 and Marburg entry inh inconclusive.
For COc1ccc(C(=O)OCC(=O)c2ccco2)cc1[N+](=O)[O-] the results were FMDV antiviral -13%.
Screening Cc1sc(NC(=O)COc2ccccc2)c(C#N)c1C returned LASV entry inh -22%[46.1 µM], Cycloheximide cs 41*, HCV inh -22%, FMDV antiviral 12%, Shiga toxin inh 96* and Marburg entry inh inconclusive.
`Cc1ccc2[nH]c(C)c(CC(=O)O)c2c1` gave LASV entry inh 7%, Cycloheximide cs 7, HCV inh 4%, Shiga toxin inh 36 and Marburg entry inh 9%.
For Cc1nc(NC(=O)CN2CCC(O)(c3ccc(F)cc3)CC2)sc1C the results were Cycloheximide cs 17*, HCV inh -2%, FMDV antiviral 8% and Shiga toxin inh 47*.
`CC(=O)OC1CC(OC2C(O)CC(OC3C(O)CC(OC4CCC5(C)C(CCC6C5CCC5(C)C(C7=CC(=O)OC7)CCC65O)C4)OC3C)OC2C)OC(C)C1OC1OC(CO)C(O)C(O)C1O` (stereo unspecified) gave LASV entry inh 0.1µM*, HCV inh 0.79µM*, FMDV antiviral 0% and Marburg entry inh inconclusive.
For CC1CCCCC1NCc1cccc([N+](=O)[O-])c1 (stereo unspecified) the results were LASV entry inh 9%, Cycloheximide cs 12, HCV inh 26%, FMDV antiviral 26%, Shiga toxin inh 42* and Marburg entry inh -17%.
COc1ccc(NC2=Nc3cccc4cccc2c34)cc1 was read as LASV entry inh -8%, Cycloheximide cs 25*, HCV inh inconclusive, FMDV antiviral -7%, Shiga toxin inh 50 and Marburg entry inh inconclusive.
`COCCN1CCN(c2cc(-c3ccccc3)nc3cc(-c4cccc(F)c4)nn23)CC1` gave LASV entry inh inconclusive, Cycloheximide cs -3, HCV inh 10µM*, FMDV antiviral 14µM*, Shiga toxin inh 11 and Marburg entry inh inconclusive.
For CCn1c(=O)sc2cc(NC(=O)c3cccc(OC)c3)ccc21 the results were LASV entry inh -5%[46.1 µM], FMDV antiviral 21% and Marburg entry inh 8%[46.1 µM].
Cc1ccc(-c2csc(NC(=O)CN3CCOCC3)n2)cc1 was read as LASV entry inh inconclusive, Cycloheximide cs 1, HCV inh inconclusive, FMDV antiviral -12%, Shiga toxin inh 11 and Marburg entry inh inconclusive.
`O=C(c1cccc(Cl)c1)N1CCC(=O)N(C(COCc2cccc(Cl)c2)Cc2ccccc2)CC1` (stereo unspecified) gave LASV entry inh 15µM*, Cycloheximide cs -4, HCV inh inconclusive, FMDV antiviral -21%, Shiga toxin inh -11 and Marburg entry inh -17%.
For Cc1ccc(OCC(=O)c2cc(C)n(C)c2C)c([N+](=O)[O-])n1 the results were LASV entry inh inconclusive, Cycloheximide cs 29*, HCV inh 26%, FMDV antiviral 14%, Shiga toxin inh 80* and Marburg entry inh 4%.
CCN(CC)c1ccc(NC(=O)/C=C\c2ccccc2Cl)cc1 was read as LASV entry inh -7%, Cycloheximide cs 27*, HCV inh inconclusive, Shiga toxin inh 64* and Marburg entry inh 11%.
For COC(=O)[C@@H]1[C@@H](C#N)C2(c3ccccc3-c3ccccc32)N(c2ccc(Cl)cc2)N1C#N the results were LASV entry inh inconclusive, Cycloheximide cs 12*, HCV inh inconclusive, FMDV antiviral 25µM*, Shiga toxin inh 47* and Marburg entry inh inconclusive.
Screening CCSc1ncc(/C=N/Nc2ccc(F)cc2)n1C returned LASV entry inh -30%, Cycloheximide cs 30*, HCV inh inconclusive, FMDV antiviral 9%, Shiga toxin inh 52* and Marburg entry inh -10%.
`CCN(CC(=O)Nc1ccc2c(c1)OCCO2)C(=O)/C=C/c1cccc(OC)c1OC` gave LASV entry inh -2%, HCV inh inconclusive, FMDV antiviral 31% and Marburg entry inh inconclusive.
Cc1ccccc1-c1nnc(SCc2ccc(F)cc2)o1 was read as LASV entry inh inconclusive, Cycloheximide cs 30*, HCV inh inconclusive, FMDV antiviral 57%, Shiga toxin inh 45* and Marburg entry inh 10%.
For Cc1cccc(OCc2nnc(SCC(=O)Nc3nccs3)o2)c1 the results were Cycloheximide cs 13, HCV inh inconclusive, FMDV antiviral -9% and Shiga toxin inh 14.
`N/C(=N\OC(=O)Nc1ccccc1)c1cccc(C(F)(F)F)c1` gave Cycloheximide cs 29*, HCV inh 7%, FMDV antiviral 31% and Shiga toxin inh 43*.
Clc1ccc(-c2nnc(CNC3CC3)o2)cc1 was read as LASV entry inh 12%, Cycloheximide cs 21*, HCV inh 6%, FMDV antiviral 8%, Shiga toxin inh 23 and Marburg entry inh 12%.
Screening Cc1nc(CNS(=O)(=O)c2cccs2)cs1 returned Cycloheximide cs 7, HCV inh 12%, FMDV antiviral 9% and Shiga toxin inh -16.
Screening CC(C(=O)Nc1ccc(O)cc1)c1cccc(C(=O)c2ccccc2)c1 (stereo unspecified) returned LASV entry inh inconclusive, Cycloheximide cs 11, HCV inh 13µM*, FMDV antiviral inconclusive, Shiga toxin inh -7 and Marburg entry inh inconclusive.
`O=C(N/N=C\c1cc(Br)ccc1O)c1ccc(S(=O)(=O)N2CCCCC2)cc1` gave LASV entry inh inconclusive, Cycloheximide cs -1, HCV inh 3.5µM*, FMDV antiviral -2%, Shiga toxin inh -10 and Marburg entry inh inconclusive.
For Cc1ccc(O)c(NC(=O)C2CC(c3ccc(F)cc3)=NO2)c1 (stereo unspecified) the results were LASV entry inh -12%, Cycloheximide cs -1, HCV inh -20%, FMDV antiviral -4%, Shiga toxin inh 32 and Marburg entry inh 15%.

Screens deposited in PubChem BioAssay by National Center for Advancing Translational Sciences (NCATS).
